# According to PubChem BioAssay (NCI):
# About 79,000 compounds went through this panel and 15% of them were active in at least one assay; those are over-represented in the sample as a whole. A number with no mark means an inactive call. Active and inactive are the calls of the source. Rule as the data show it: active = growth inhibition above about 70%; inactive = the rest.
# Tests used:
# [1] = NCI Yeast Anticancer Drug Screen. Data for the rad52 strain (AID 147);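 also: 0% = growth of vehicle-treated control cultures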; conditions: S. cerevisiae rad52 mutant growth inhibition, hits give high values
# In short: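 Genetically altered yeast (DNA damage repair defect) treated with compound; inhibition calculated relative to vehicle.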
# [2] = NCI Yeast Anticancer Drug Screen. Data for the wt1 strain (AID 149);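 also: 0% = growth of vehicle-treated wt1 cultures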; conditions: S. cerevisiae wt1 strain (SPY 50644) growth inhibition, hits give high values
# In short: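 Each compound is tested on wt1 yeast and the loss of growth versus vehicle gives the inhibition value.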
# [3] = NCI Yeast Anticancer Drug Screen. Data for the rad50EPP+ strain (AID 151);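 also: 0% = growth of vehicle-treated control cultures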; conditions: S. cerevisiae rad50 mutant strain, hits give high values
# In short: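 Strain rad50EPP+; compound exposure; % growth inhibition vs vehicle.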
# [4] = NCI Yeast Anticancer Drug Screen. Data for the mgt1 strain (AID 153); conditions: S. cerevisiae mgt1 mutant growth inhibition, hits give high values
# In short: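 Read-out: yeast growth inhibition vs vehicle control. Strain mgt1, drawn from a panel altered in DNA damage repair or cell cycle control.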
# [5] = NCI Yeast Anticancer Drug Screen. Data for the rad50 strain (AID 155);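 also: 0% = growth of vehicle-only cultures of the same strain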; conditions: S. cerevisiae rad50 strain growth inhibition, hits give high values
# In short: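 Vehicle-treated cultures provide the reference for the growth inhibition reported for compound-exposed, repair-deficient yeast.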
# [6] = NCI Yeast Anticancer Drug Screen. Data for the mec2-1 strain (AID 157); conditions: S. cerevisiae mec2-1 strain, hits give high values
# In short: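 Cells of the genetically defined mec2-1 yeast strain are incubated with test compound. Inhibition of growth is calculated against vehicle-treated controls.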
# [7] = NCI Yeast Anticancer Drug Screen. Data for the rad14 strain (AID 159);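 also: 0% = growth of vehicle-treated control cultures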; conditions: S. cerevisiae rad14 strain growth inhibition, hits give high values
# In short: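 Inhibition of growth is reported for a repair-deficient yeast mutant following compound treatment, calculated relative to cultures that received vehicle.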
# [8] = NCI Yeast Anticancer Drug Screen. Data for the sgs1 mgt1 strain (AID 161);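 also: 0% = growth of cultures given vehicle only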; conditions: S. cerevisiae sgs1 mgt1 strain, hits give high values
# In short: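 Inhibition of yeast growth, normalised to vehicle-treated controls, is reported for a strain bearing genetic alterations in DNA damage repair.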
# [9] = NCI Yeast Anticancer Drug Screen. Data for the CLN2oe strain (AID 163);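 also: 0% = growth of vehicle-only control cultures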; conditions: S. cerevisiae CLN2oe strain, hits give high values
# In short: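 Strain altered in cell-cycle control, incubated with compound; growth compared to solvent-treated controls.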
# [10] = NCI Yeast Anticancer Drug Screen. Data for the cln2 rad14 strain (AID 165);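 also: 0% = growth equal to vehicle treated cultures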; conditions: S. cerevisiae cln2 rad14 strain, hits give high values
# In short: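 The screen exposed genetically defined yeast (cln2 rad14) to test compounds and scored growth inhibition relative to vehicle-treated controls.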
# [11] = NCI Yeast Anticancer Drug Screen. Data for the bub3 strain (AID 167); conditions: S. cerevisiae bub3 mutant strain, hits give high values
# In short: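 Mutant yeast screening strain plus compound; vehicle-treated cultures serve as the 0% inhibition reference.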
# [12] = NCI Yeast Anticancer Drug Screen. Data for the wt2 strain (AID 169); conditions: S. cerevisiae wt2 strain growth inhibition, hits give high values
# In short: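 Steps: yeast strain treated with compound; growth recorded; inhibition calculated relative to cultures given vehicle alone.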
# [13] = NCI Yeast Anticancer Drug Screen. Data for the mlh1 strain (AID 171);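 also: 0% = growth of vehicle-treated control cultures of the same strain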; conditions: S. cerevisiae mlh1 strain growth inhibition, hits give high values
# In short: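 Yeast screen: mutant strain plus compound, growth scored against vehicle control wells.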
# [14] = NCI Yeast Anticancer Drug Screen. Data for the sgs1 strain (AID 173);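 also: 0% = growth of vehicle-only control cultures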; conditions: S. cerevisiae sgs1 mutant, hits give high values
# In short: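 Inhibition of yeast growth served as the measure. The mutant strain was treated with each compound, and growth was normalised to cultures receiving vehicle alone.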
# [15] = NCI Yeast Anticancer Drug Screen. Data for the mlh1 rad18 strain (AID 175); conditions: S. cerevisiae mlh1 rad18 strain growth inhibition, hits give high values
# In short: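 Compound-treated yeast growth, normalised to vehicle controls. Strain bears defined DNA repair mutations.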
# [16] = NCI Yeast Anticancer Drug Screen. Data for the rad18 strain (AID 177); conditions: S. cerevisiae rad18 mutant growth inhibition, hits give high values
# In short: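 Inhibition values reflect reduced yeast growth compared with vehicle-treated controls, using a strain engineered with a DNA damage repair defect.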
# [17] = at 5.0 µM (retest, dose inferred, filed as 0.5)
# [18] = at 50.0 µM (retest, dose inferred, filed as 5.0)
compound,measurement,setting,value
O=[N+]([O-])c1ccc([N+]2=NC(c3ccccc3)=NN(c3ccccc3)C2)cc1,growth inhibition,[1]; at 1.2 µM,8%
same,growth inhibition,[1]; at 3.7 µM,11%
same,growth inhibition,[1]; at 11.0 µM,10%
same,growth inhibition,[1]; at 33.0 µM,14%
same,growth inhibition,[1]; at 100.0 µM,56%
same,growth inhibition,[2]; at 1.2 µM,3%
same,growth inhibition,[2]; at 3.7 µM,5%
same,growth inhibition,[2]; at 11.0 µM,4%
same,growth inhibition,[2]; at 33.0 µM,3%
same,growth inhibition,[2]; at 100.0 µM,51%
same,growth inhibition,[3]; at 1.2 µM,6%
same,growth inhibition,[3]; at 3.7 µM,12%
same,growth inhibition,[3]; at 11.0 µM,21%
same,growth inhibition,[3]; at 33.0 µM,22%
same,growth inhibition,[3]; at 100.0 µM,20%
same,growth inhibition,[4]; at 1.2 µM,6%
same,growth inhibition,[4]; at 3.7 µM,5%
same,growth inhibition,[4]; at 11.0 µM,7%
same,growth inhibition,[4]; at 33.0 µM,21%
same,growth inhibition,[4]; at 100.0 µM,95% (active)
same,growth inhibition,[5]; at 1.2 µM,5%
same,growth inhibition,[5]; at 3.7 µM,-6%
same,growth inhibition,[5]; [17],1%
same,growth inhibition,[5]; at 11.0 µM,-9%
same,growth inhibition,[5]; at 33.0 µM,15%
same,growth inhibition,[5]; [18],30%
same,growth inhibition,[5]; at 50.0 µM,67.3%
same,growth inhibition,[5]; at 100.0 µM,63%
same,growth inhibition,[6]; at 1.2 µM,-2%
same,growth inhibition,[6]; at 3.7 µM,-2%
same,growth inhibition,[6]; [17],-9%
same,growth inhibition,[6]; at 11.0 µM,0%
same,growth inhibition,[6]; at 33.0 µM,9%
same,growth inhibition,[6]; [18],6%
same,growth inhibition,[6]; at 50.0 µM,18.4%
same,growth inhibition,[6]; at 100.0 µM,42%
same,growth inhibition,[7]; at 1.2 µM,4%
same,growth inhibition,[7]; at 3.7 µM,8%
same,growth inhibition,[7]; at 11.0 µM,20%
same,growth inhibition,[7]; at 33.0 µM,44%
same,growth inhibition,[7]; at 100.0 µM,93% (active)
same,growth inhibition,[8]; [17],-1%
same,growth inhibition,[8]; [18],17%
same,growth inhibition,[8]; at 50.0 µM,74.5% (active)
same,growth inhibition,[9]; at 1.2 µM,-5%
same,growth inhibition,[9]; at 3.7 µM,-3%
same,growth inhibition,[9]; at 11.0 µM,-2%
same,growth inhibition,[9]; at 33.0 µM,2%
same,growth inhibition,[9]; at 100.0 µM,40%
same,growth inhibition,[10]; [17],9%
same,growth inhibition,[10]; [18],20%
same,growth inhibition,[10]; at 50.0 µM,21.4%
same,growth inhibition,[11]; at 1.2 µM,-2%
same,growth inhibition,[11]; at 3.7 µM,0%
same,growth inhibition,[11]; [17],10%
same,growth inhibition,[11]; at 11.0 µM,12%
same,growth inhibition,[11]; at 33.0 µM,30%
same,growth inhibition,[11]; [18],91% (active)
same,growth inhibition,[11]; at 50.0 µM,78% (active)
same,growth inhibition,[11]; at 100.0 µM,87% (active)
same,growth inhibition,[12]; at 1.2 µM,0%
same,growth inhibition,[12]; at 3.7 µM,2%
same,growth inhibition,[12]; at 11.0 µM,1%
same,growth inhibition,[12]; at 33.0 µM,11%
same,growth inhibition,[12]; at 100.0 µM,95% (active)
same,growth inhibition,[13]; at 1.2 µM,1%
same,growth inhibition,[13]; at 3.7 µM,4%
same,growth inhibition,[13]; at 11.0 µM,6%
same,growth inhibition,[13]; at 33.0 µM,19%
same,growth inhibition,[13]; at 100.0 µM,93% (active)
same,growth inhibition,[14]; at 1.2 µM,0%
same,growth inhibition,[14]; at 3.7 µM,1%
same,growth inhibition,[14]; at 11.0 µM,2%
same,growth inhibition,[14]; at 33.0 µM,28%
same,growth inhibition,[14]; at 100.0 µM,91% (active)
same,growth inhibition,[15]; [17],-2%
same,growth inhibition,[15]; [18],48%
same,growth inhibition,[15]; at 50.0 µM,80.5% (active)
same,growth inhibition,[16]; at 1.2 µM,3%
same,growth inhibition,[16]; at 3.7 µM,4%
same,growth inhibition,[16]; at 11.0 µM,2%
same,growth inhibition,[16]; at 33.0 µM,11%
same,growth inhibition,[16]; at 100.0 µM,70% (active)
Cc1ccc(NN(NC(=O)OC(C)C)C(=O)OC(C)C)cc1,growth inhibition,[1]; at 1.2 µM,-2%
same,growth inhibition,[1]; at 3.7 µM,-2%
same,growth inhibition,[1]; at 11.0 µM,0%
same,growth inhibition,[1]; at 33.0 µM,8%
same,growth inhibition,[1]; at 100.0 µM,17%
same,growth inhibition,[2]; at 1.2 µM,2%
same,growth inhibition,[2]; at 3.7 µM,7%
same,growth inhibition,[2]; at 11.0 µM,4%
same,growth inhibition,[2]; at 33.0 µM,7%
same,growth inhibition,[2]; at 100.0 µM,11%
same,growth inhibition,[3]; at 1.2 µM,5%
same,growth inhibition,[3]; at 3.7 µM,13%
same,growth inhibition,[3]; at 11.0 µM,25%
same,growth inhibition,[3]; at 33.0 µM,50%
same,growth inhibition,[3]; at 100.0 µM,64%
same,growth inhibition,[4]; at 1.2 µM,0%
same,growth inhibition,[4]; at 3.7 µM,-3%
same,growth inhibition,[4]; at 11.0 µM,1%
same,growth inhibition,[4]; at 33.0 µM,14%
same,growth inhibition,[4]; at 100.0 µM,13%
same,growth inhibition,[5]; at 1.2 µM,-1%
same,growth inhibition,[5]; at 3.7 µM,0%
same,growth inhibition,[5]; [17],3%
same,growth inhibition,[5]; at 11.0 µM,-1%
same,growth inhibition,[5]; at 33.0 µM,8%
same,growth inhibition,[5]; [18],35%
same,growth inhibition,[5]; at 50.0 µM,23.1%
same,growth inhibition,[5]; at 100.0 µM,13%
same,growth inhibition,[6]; at 1.2 µM,3%
same,growth inhibition,[6]; at 3.7 µM,5%
same,growth inhibition,[6]; [17],1%
same,growth inhibition,[6]; at 11.0 µM,8%
same,growth inhibition,[6]; at 33.0 µM,13%
same,growth inhibition,[6]; [18],5%
same,growth inhibition,[6]; at 50.0 µM,6.1%
same,growth inhibition,[6]; at 100.0 µM,15%
same,growth inhibition,[7]; at 1.2 µM,-2%
same,growth inhibition,[7]; at 3.7 µM,-1%
same,growth inhibition,[7]; at 11.0 µM,-1%
same,growth inhibition,[7]; at 33.0 µM,1%
same,growth inhibition,[7]; at 100.0 µM,8%
same,growth inhibition,[8]; [17],15%
same,growth inhibition,[8]; [18],19%
same,growth inhibition,[8]; at 50.0 µM,29.6%
same,growth inhibition,[9]; at 1.2 µM,-3%
same,growth inhibition,[9]; at 3.7 µM,-11%
same,growth inhibition,[9]; at 11.0 µM,-5%
same,growth inhibition,[9]; at 33.0 µM,1%
same,growth inhibition,[9]; at 100.0 µM,5%
same,growth inhibition,[10]; [17],14%
same,growth inhibition,[10]; [18],27%
same,growth inhibition,[10]; at 50.0 µM,28.6%
same,growth inhibition,[11]; at 1.2 µM,-5%
same,growth inhibition,[11]; at 3.7 µM,-3%
same,growth inhibition,[11]; [17],17%
same,growth inhibition,[11]; at 11.0 µM,-1%
same,growth inhibition,[11]; at 33.0 µM,6%
same,growth inhibition,[11]; [18],38%
same,growth inhibition,[11]; at 50.0 µM,2.1%
same,growth inhibition,[11]; at 100.0 µM,17%
same,growth inhibition,[12]; at 1.2 µM,-1%
same,growth inhibition,[12]; at 3.7 µM,-1%
same,growth inhibition,[12]; at 11.0 µM,0%
same,growth inhibition,[12]; at 33.0 µM,7%
same,growth inhibition,[12]; at 100.0 µM,11%
same,growth inhibition,[13]; at 1.2 µM,0%
same,growth inhibition,[13]; at 3.7 µM,2%
same,growth inhibition,[13]; at 11.0 µM,5%
same,growth inhibition,[13]; at 33.0 µM,7%
same,growth inhibition,[13]; at 100.0 µM,8%
same,growth inhibition,[14]; at 1.2 µM,1%
same,growth inhibition,[14]; at 3.7 µM,1%
same,growth inhibition,[14]; at 11.0 µM,5%
same,growth inhibition,[14]; at 33.0 µM,14%
same,growth inhibition,[14]; at 100.0 µM,15%
same,growth inhibition,[15]; [17],16%
same,growth inhibition,[15]; [18],62%
same,growth inhibition,[15]; at 50.0 µM,78.8% (active)
same,growth inhibition,[16]; at 1.2 µM,-3%
same,growth inhibition,[16]; at 3.7 µM,-4%
same,growth inhibition,[16]; at 11.0 µM,1%
same,growth inhibition,[16]; at 33.0 µM,12%
same,growth inhibition,[16]; at 100.0 µM,21%
